# Source: PubChem BioAssay AID1347426 (Functional Genomics Laboratory (NCATS/FGL), 2020)
# In all, about 31,000 sequences went through this assay and about 1,400 (4.5%) were called active.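 How the source made its calls: active means median seed-adjusted z-score above 1 or below -1; inactive means the rest.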 This excerpt belongs to a sample that is enriched for actives.
# Assay: Novel Modifiers of Survival Motor Neuron (SMN) Protein: Gene Identification via Genome-wide siRNA Screen
# Details: HEK293T SMN2-luciferase reporter, siRNA knockdown, 72 h; actives lie on both sides
# Excerpt: Spinal muscular atrophy (SMA) is the most common neuromuscular autosomal recessive disorder and one of the leading genetic causes of infant death. SMA results from mutations inducing loss of function or deletion in the survival of motor neuron-1 gene (SMN1), leading to deficiency of the survival motor neuron (SMN) protein. Although a second nearly identical gene, SMN2, is retained in humans, its expression primarily produces an aberrantly spliced isoform that is largely unstable and quickly degraded. We performed a genome-wide RNAi screen using a cell-based reporter assay to identify genes and pathways that modulate SMN protein stability. The screen identified over 200 genes that led to the greatest increase or decrease in luciferase expression.
# Using HEK293T cells stably expressing a luciferase reporter that combines the promoter and splicing based cassettes in tandem with the major portion of the native SMN2 cDNA with luciferase, we performed a genome-wide RNAi screen to identify modulators of SMN protein levels. Luciferase is expressed when full-length SMN protein is generated with luminescence signal proportional to SMN protein levels. Our luciferase-based reporter assay was used to screen Ambion Silencer Select Human Druggable Genome siRNA library (10418 genes, 3 unique siRNAs per gene) using lipid-based reverse transfection.
# Briefly, 1 pmol of each siRNA was spotted to a well of a 384-well plate (Corning, Corning, NY) and 20 microL of serum-free DMEM containing […] of Lipofectamine RNAiMax (Life Technologies, Carlsbad, CA) was then added to each well. Transfected cells were maintained at 37 degrees C in 5% CO2 for 72 hours, 20 microL of ONE-Glo Reagent (Promega) was added to wells for luciferase quantification. Raw luminescence reads were normalized to Ambion(R) Silencer(R) Negative Control #2 siRNA, then log10 transformed. A robust statistical measure of median absolute deviation (MAD) to standardize siRNA activities from each screen. Common Seed Analysis was used to help prioritize clean hits as opposed to those appearing to arise from seed based off-target effects. Candidate modulators were defined as the genes having a MAD score greater than 1.0 or less than -1.0.
row,Sequence,median seed-adjusted z-score
1,GGUUGUCAUUAACAACAGUTT against DLST,1.16 (active)
2,GACCCACAAAUAUACCAUUTT against SMAP1,-0.201 (inactive)
3,UCUCUUCAAUAUGUAUUUATT against HOXC9,0.395 (inactive)
4,GCCUGACCAUCUCCAUUGUTT against USH1C,-0.164 (inactive)
5,CUCUGAUUAUCAUGAGAUATT against SRGAP2,0.0323 (inactive)
6,GAAUGAAAUCAGAGUAUAATT against RNF125,0.204 (inactive)
7,GGAUAUUAGUGUCGUGCAATT against ARHGEF7,0.185 (inactive)
8,GCUUCUAUUUAGUCACGAATT against AKAP9,-1.22 (active)
9,GAACUUCAUAGUACAGCGATT against CTNNAL1,0.229 (inactive)
10,GACCUUCCUAGUUUCCUGATT against GIPC1,0 (inactive)
11,CCUCAUUGAUAACACUAAATT against GBP2,-0.263 (inactive)
12,CACCUCCGAUAAGCCCUAUTT against ZIC2,-0.162 (inactive)
13,CAUUGUCAAUAUAACGAUUTT against GPR98,-0.509 (inactive)
14,GCACCUUCCCAACCAUCAATT against GPX2,-0.21 (inactive)
15,CAUUUUCAGUCUUUAGAAATT against RNF34,-0.0857 (inactive)
16,CGCUAAAGCUGCACACUGATT against TRAF3,0.731 (inactive)
17,ACAUAUAGGUAUCGACCAATT against PRICKLE2,-1.12 (active)
18,GAAAGUCCAGAUGAGGAUATT against KLF9,0.767 (inactive)
19,GGCAAAUGGUUGAGACUGATT against YWHAE,1.38 (active)
20,UGAUUGCACGAACAGCAAATT against MED21,-1.3 (active)
21,GGAUGCACUUCUAAACUCATT against AKR1D1,0.211 (inactive)
22,AGCGCGUCAUGAUGACCUATT against PER1,0.176 (inactive)

row,Sequence,median seed-adjusted z-score
1,GCUGUGCUAUGGGAGUUAATT against ADH1A,0.624 (inactive)
2,GUAACAACAAAUACUCAUATT against KCTD10,-0.506 (inactive)
3,GAGUCGGAGUCGAAGUAGATT against NKTR,-1.1 (active)
4,GGAAGGCUCCAAACGGAAATT against PBRM1,-0.118 (inactive)
5,GACUAAUGGAUGAAGCUAATT against PBK,-0.311 (inactive)
6,CCUUCAGUCUUAACUCCAATT against ZKSCAN1,0.229 (inactive)
7,AGAAUGACAGGGUCCAGAATT against OGFR,-0.565 (inactive)
8,AAAUUCCCGUCAUUGAAAATT against SNRPA1,-2.71 (active)
9,GGUGAAUGCUGAUGACUCUTT against CLDN16,-0.868 (inactive)
10,GCUUCCAACUGCUUAUAUATT against TP53RK,0 (inactive)
11,GCAUGAACGCGGUCAUGAUTT against RAB40C,-0.161 (inactive)
12,GGAGGUCAUUAAAACACCATT against HADH,1.11 (active)
13,GGCAAAAACUGUGAAUUAUTT against F10,-0.0033 (inactive)
14,GGAGAAAACCUUCGAGCAGTT against NKX6-2,0.101 (inactive)
15,UGGUGACUCUCAUUUCGCATT against BCAP31,0.277 (inactive)
16,CCUGAACAUUGGACCCUGUTT against CPSF1,3.29 (active)
17,GAACUUCUACUUUAACAAATT against HS3ST1,1.21 (active)
18,GACCCGUUUAUACAACAAATT against MX2,-0.0346 (inactive)
19,AGUUUGUGAUAUCAUGAGATT against FRMPD2,-0.329 (inactive)
20,GAAUGCAGGGAGAAACUUATT against TRIM64,-0.024 (inactive)
21,GGUGGGUGGUAAGAGGGAATT against AQP2,-0.433 (inactive)
22,GACCAAAAUUUGGAUACAATT against CTSL2,-1.04 (active)

row,Sequence,median seed-adjusted z-score
1,GCUGUACACCGGCAUCGUATT against SLC5A5,1.01 (active)
2,GCUAUAUCAGGAUGAGAUATT against ATG5,-0.0597 (inactive)
3,UCAUCUUCAUCGACCGGAATT against AGPAT1,-1.38 (active)
4,GGUAAGGCCUUAUAAUGUATT against KHK,0 (inactive)
5,GGUACAUCAUGAUAGAACATT against ABCD2,-0.102 (inactive)
6,GUGCUAAUCUCAAUACCGATT against ZRANB1,-0.347 (inactive)
7,CGAAUCAUUUGGGAAUUGATT against IDH1,0.421 (inactive)
8,CCAUCUUGGUAAUGCCCAUTT against HTR1D,-0.155 (inactive)
9,CCAGUGUCAUAAACCUGUATT against NUDT4,-0.0306 (inactive)
10,GGAUCUAUCUCAUCAAACATT against NDUFC1,0 (inactive)
11,GAUCCUGAGUUAGAGAAGATT against METTL3,0.261 (inactive)
12,CGAGAGGGCUGUUUCCAAATT against LIMS3,-0.078 (inactive)
13,CCGACACGCUCUACAAUAATT against BRUNOL6,-0.542 (inactive)
14,CGUCUGACUUCGCUAGCAATT against HOXD11,-0.185 (inactive)
15,CCACCUUGCAGAAAACCGATT against ITPR3,-1.28 (active)
16,CAGAGGAACUGACACCAUUTT against ETFA,-0.0619 (inactive)
17,GGCCUUACUUAUUUGUGGATT against MAP2K5,0.986 (inactive)
18,CUGCUAAACUUGAACCGAATT against TM9SF2,1.09 (active)
19,CAAUCUAUUAAGAAAUGUUTT against RPE,0.616 (inactive)
20,GGACUUUGCCUAUGUCUGUTT against TFAP2C,1.28 (active)
21,UUUCCAAACAAGUACCUAATT against CKS2,0.0907 (inactive)
22,GAGAGACUCAAGAACGUGATT against ARCN1,-1.25 (active)

row,Sequence,median seed-adjusted z-score
1,GCCUCUACAUCUAGUGAUATT against JMJD1C,0.0338 (inactive)
2,CAAGUGUCUAUGUAACGAATT against FBN2,0.373 (inactive)
3,CGAUCACUUCCUACAGUCUTT against RGR,0.217 (inactive)
4,CACUAGGAAUCACACCGUUTT against TINAG,0.374 (inactive)
5,GGAAGCUCCUUGUCAAGAUTT against MECP2,-0.332 (inactive)
6,GAGCUAGCGAAUAACCUUATT against DDX42,-2.13 (active)
7,GGGAGAACGUGACCAUCUATT against ICAM5,-1 (active)
8,CGACAAGUCUGACAGGGAUTT against PQBP1,-1.12 (active)
9,GAAAUCGACUCUCACCAAATT against IL18RAP,-0.681 (inactive)
10,GUGCAUAAGUGUUAGGGAATT against SLC17A2,0.141 (inactive)
11,GCAAGAGUCGUUCACCAGATT against MGMT,-0.0549 (inactive)
12,GGAAAGUUGAUUUUUAUGATT against MS4A6E,-0.341 (inactive)
13,GCCUGGUUAUAUAACCGGATT against EP300,-0.2 (inactive)
14,CACUCAGCGUGGACCAUUUTT against HCN3,0.301 (inactive)
15,GGUCGAAAAGCAAACUCAATT against PTPRN2,-0.104 (inactive)
16,GGCCUAAGCUAAAUCGAGATT against SKP2,-0.126 (inactive)
17,CUGUUGAGGUUGUUAUUGATT against GABPA,1.43 (active)
18,CCCUCCUCGUGGAACCAUATT against NEURL2,1.39 (active)
19,GAUUAUACAUAUUUCGCAATT against BRCA2,0 (inactive)
20,ACACCUGCCUGGUAGAGAATT against FGFR4,0.0825 (inactive)
21,GAACUUUAUUGCAAAGUUUTT against CSRP3,0.15 (inactive)
22,GUGACUCCGUGUAUACUUATT against GCA,-0.162 (inactive)

row,Sequence,median seed-adjusted z-score
1,GACUGAAUGUUUAUACAGUTT against OSBPL1A,0.0845 (inactive)
2,CAUCCAGCCCUUAUACAAATT against RBM24,0.0471 (inactive)
3,GUUAUACUGUGAGAUCUAATT against GPR160,-0.278 (inactive)
4,GACUCAUCGUGAUGAGAUUTT against SLC7A9,0.194 (inactive)
5,GCGGUUUACUAUAGACAAATT against IKBKAP,-0.0316 (inactive)
6,GCAACGGUGCUUUCCCAGATT against CASKIN1,0.555 (inactive)
7,CCGAAUGAGUUUGAACAUATT against ZNF48,-0.116 (inactive)
8,CCAGCAUGGUUACUACGAATT against TRAIP,-0.018 (inactive)
9,CCCUGACUGCAACUGCUUUTT against LDLRAD2,-0.459 (inactive)
10,GGUCUGCACUCAUCACUAUTT against MGAT4A,0.134 (inactive)
11,CGACCCUCAGAAUGAUAAATT against ARPC3,-0.237 (inactive)
12,GGUUAAAAGUCGGUCCCAATT against SGCG,0.886 (inactive)
13,GACUAGCUGCUGAUAAGAATT against CKAP5,-1.87 (active)
14,CCAAGGAGUCGUCUACUUUTT against B3GAT3,-0.00603 (inactive)
15,GCUGUGCCUUAUAACCGAATT against LRRK2,-0.671 (inactive)
16,GGCUAGUGAUAUACUAUAUTT against RPS6KA6,-0.0821 (inactive)
17,GAACAAUCAUUGCAUCGGATT against CPB2,-0.62 (inactive)
18,CCUCCGGAGAGAAAAAUGATT against NXF2,-0.0513 (inactive)
19,GCUGGUUACUUAUCACCAATT against TPH1,-0.055 (inactive)
20,UGACCUACGAGGAAAUUCATT against PFKFB4,0.149 (inactive)
